From PubChem BioAssay (NCI) come the findings set out here.

Compounds without any hit were thinned out: in the full panel of roughly 83,000, 20% have a hit.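 48-hour exposure, single concentration, 96-well plates; percent growth endpoint where 0 means no net growth. Active: below 10.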 A number with no mark means an inactive call. Activity calls are given as the source filed them.

Test systems include SK-MEL-2 melanoma; EKVX NSCLC; SN12C renal; UO-31 renal; TK-10 renal; ACHN renal; CAKI-1 renal; A498 renal; CCRF-CEM leukemia; MOLT-4 leukemia; SR leukemia; OVCAR-8 ovarian; OVCAR-5 ovarian; OVCAR-4 ovarian; SK-OV-3 ovarian; OVCAR-3 ovarian; HS 578T breast; NCI/ADR-RES ovarian; IGROV1 ovarian.
Holding throughout (assay): NCI-60 one-dose screen, 48 h (100 = growth as untreated, 0 = no growth, -100 = all killed)
Common to all, as to conditions: 10 µM unless noted

As to `COC1=C(C)C(=O)c2c(c(CCCl)c3n2CCC3OC(C)=O)C1=O` (configuration not stated), the growth is -45.6% (active) with SK-MEL-2 melanoma; 0.0316% (active) with EKVX NSCLC; 3.34% (active) in the assay with SN12C renal; -60.9% (active) in the assay with UO-31 renal; -37.9% (active) in the assay on TK-10 renal; -3.88% (active) with ACHN renal. Further, the growth with CAKI-1 renal is 0.742% (active); in the assay with A498 renal, -87.8% (active); with CCRF-CEM leukemia, 50.2%; in the assay on MOLT-4 leukemia, 34.4%; in the assay on SR leukemia, 1.94% (active); in the assay with OVCAR-8 ovarian it was 10.2%. The growth in the assay on OVCAR-5 ovarian was 4.93% (active); in the assay with OVCAR-4 ovarian, 72%; in the assay on SK-OV-3 ovarian, -21.6% (active); in the assay with OVCAR-3 ovarian, -23.3% (active); in the assay on HS 578T breast, -22.9% (active); in the assay with NCI/ADR-RES ovarian, 8.95% (active).

Regarding `CCOC(=O)c1cn2ncnc(Oc3ccc(NC(=O)NCCN(C)C)c(Cl)c3)c2c1C`, the growth with SK-MEL-2 melanoma is 112%; with EKVX NSCLC, 79.3%; in the assay on SN12C renal, 63.9%; with UO-31 renal, 62.1%; with TK-10 renal, 105%; in the assay with ACHN renal, 84.5%. The growth is 65.8% in the assay with CAKI-1 renal; 57.5% with A498 renal; 43.4% in the assay with CCRF-CEM leukemia; 53.9% in the assay with MOLT-4 leukemia; -13.1% (active) in the assay on SR leukemia; 78.9% in the assay with OVCAR-8 ovarian. In addition, the growth was 91.6% with OVCAR-5 ovarian; 82.4% with OVCAR-4 ovarian; 94.1% in the assay with SK-OV-3 ovarian; 75% in the assay with OVCAR-3 ovarian; 85.6% in the assay on HS 578T breast; 88.7% in the assay with NCI/ADR-RES ovarian.

As for `Cc1ccc(-c2nc(N3CCN(C(=O)c4ccc(OC(F)(F)F)cc4)CC3)c3ccccc3n2)cc1`, the growth in the assay on SK-MEL-2 melanoma was 102%; in the assay with EKVX NSCLC it was 88.5%; with SN12C renal it was 90.5%; with UO-31 renal it was 53.7%; in the assay with TK-10 renal it was 90.6%; in the assay on ACHN renal, 89.5%. For the same compound, the growth is 69.8% with CAKI-1 renal; 63.7% with A498 renal; 75.3% with CCRF-CEM leukemia; 56.8% in the assay with MOLT-4 leukemia; 78.5% with SR leukemia; 90.3% with OVCAR-8 ovarian. Further, the growth in the assay with OVCAR-5 ovarian was 97.8%; in the assay with OVCAR-4 ovarian, 106%; in the assay with SK-OV-3 ovarian it was 99.3%; with IGROV1 ovarian, 85.6%; in the assay with HS 578T breast, 79.1%; with NCI/ADR-RES ovarian it was 84.4%.

On to `COc1ccc(-c2csc(NC(=O)N3CCN(c4cc5c(cc4F)c(=O)c(C(=O)O)cn5C4CC4)CC3)n2)cc1`, for which the growth is -20.4% (active) in the assay on SK-MEL-2 melanoma; 23.1% in the assay with EKVX NSCLC; 5.86% (active) with SN12C renal; 1.86% (active) with UO-31 renal; 25.5% in the assay on TK-10 renal; 9.82% (active) in the assay with ACHN renal. The growth in the assay on CAKI-1 renal was 29%; with A498 renal, -15% (active); in the assay on CCRF-CEM leukemia, 7.96% (active); in the assay on MOLT-4 leukemia, 3.03% (active); with SR leukemia, 15.4%; in the assay on OVCAR-8 ovarian, 3.75% (active). The growth in the assay with OVCAR-5 ovarian was 25.5%; in the assay on OVCAR-4 ovarian, 18.4%; in the assay with SK-OV-3 ovarian, -8.98% (active); in the assay on OVCAR-3 ovarian, -3.32% (active); with HS 578T breast it was 28.8%; with NCI/ADR-RES ovarian, 57.5%.

For `CC/C=C\C[C@@H](O)C/C=C1/C(=O)C=C[C@H]1C/C=C\CCCC(=O)OC`, the growth was 77.9% in the assay with SK-MEL-2 melanoma; 88.2% with EKVX NSCLC; -29.5% (active) in the assay with SN12C renal; 16.9% in the assay with UO-31 renal; 31.1% with TK-10 renal; 26.8% with ACHN renal. Besides, the growth was 17.9% with CAKI-1 renal; 97.4% in the assay with A498 renal; -9.05% (active) in the assay with CCRF-CEM leukemia; -4.62% (active) in the assay on MOLT-4 leukemia; -17.5% (active) with SR leukemia; -6.75% (active) in the assay with OVCAR-8 ovarian. Further, the growth with OVCAR-5 ovarian was 54.1%; in the assay on OVCAR-4 ovarian it was 44.9%; in the assay on SK-OV-3 ovarian, 99.3%; in the assay on OVCAR-3 ovarian, -2.32% (active); with HS 578T breast, 21%; in the assay on NCI/ADR-RES ovarian it was 10.6%.

In the case of `NCCCNc1nc2ccc(Cl)cc2c2c(=O)c3cc(F)ccc3sc12`, the growth with SK-MEL-2 melanoma is 104%; in the assay with EKVX NSCLC, 81.3%; with SN12C renal, 71%; in the assay with UO-31 renal it was 46.3%; in the assay with TK-10 renal, 89%; in the assay on ACHN renal, 35.4%. Besides, the growth in the assay with CAKI-1 renal was 24.4%; in the assay on A498 renal, 23.4%; with CCRF-CEM leukemia, 12.1%; with MOLT-4 leukemia, 8.78% (active); in the assay with SR leukemia, -27.4% (active); in the assay on OVCAR-8 ovarian it was 57.3%. The growth with OVCAR-5 ovarian was 83.5%; in the assay with OVCAR-4 ovarian it was 11.3%; in the assay with SK-OV-3 ovarian it was 89.4%; in the assay on IGROV1 ovarian, 52.8%; with HS 578T breast, 65.9%; in the assay on NCI/ADR-RES ovarian, 65.9%.

For the compound `CCCCC[C@H](O)C/C=C1/C(=O)C=C[C@@H]1C/C=C\CCCC(=O)O`, the growth in the assay with SK-MEL-2 melanoma was 79.6%; with EKVX NSCLC, 100%; in the assay on SN12C renal it was 52.3%; with UO-31 renal, 81.9%; in the assay with TK-10 renal it was 111%; with ACHN renal, 83.2%. Moreover, the growth in the assay with CAKI-1 renal is 80.7%; in the assay with A498 renal, 109%; in the assay with CCRF-CEM leukemia, 14.9%; with MOLT-4 leukemia it was 43.2%; in the assay on SR leukemia it was 15.8%; in the assay on OVCAR-8 ovarian, 33.7%. Also, the growth was 152% in the assay on OVCAR-5 ovarian; 77.8% in the assay on OVCAR-4 ovarian; 118% with SK-OV-3 ovarian; 22.2% in the assay on OVCAR-3 ovarian; 95.6% in the assay with HS 578T breast; 54.4% in the assay with NCI/ADR-RES ovarian.

On to `Clc1ccc2c(c1)N(CCCN1CCCC1)c1ccccc1S2`, for which the growth in the assay on SK-MEL-2 melanoma is 74%; with EKVX NSCLC it was 51.6%; in the assay with SN12C renal it was 15%; with UO-31 renal, 40.1%; with TK-10 renal, 82.9%; with ACHN renal, 45%. The growth is 56% with CAKI-1 renal; 36.6% in the assay on A498 renal; 36.3% in the assay with CCRF-CEM leukemia; 24.2% with MOLT-4 leukemia; -30.1% (active) in the assay on SR leukemia; 77.1% with OVCAR-8 ovarian. The growth with OVCAR-5 ovarian is 53.8%; in the assay on OVCAR-4 ovarian, 53.6%; in the assay on SK-OV-3 ovarian, 37.2%; in the assay with OVCAR-3 ovarian it was 44%; in the assay with HS 578T breast it was 42.6%; in the assay on NCI/ADR-RES ovarian it was 35.8%.

Consider `CN1C(=O)CNC(=O)[C@H](NC(=O)c2nc3ccccc3cc2O)CSSC[C@H]1C(=O)NCCCc1nc2ccccc2cc1O`, for which the growth in the assay on SK-MEL-2 melanoma is -12.5% (active); in the assay on EKVX NSCLC it was 85.4%; in the assay on SN12C renal, 73.4%; in the assay on UO-31 renal, 62.6%; in the assay on TK-10 renal, 75%; in the assay on ACHN renal it was 82.3%. The growth in the assay with CAKI-1 renal is 107%; with A498 renal it was 118%; in the assay on CCRF-CEM leukemia, 14.3%; in the assay on MOLT-4 leukemia, -4.7% (active); in the assay on SR leukemia, -46.3% (active); with OVCAR-8 ovarian, 86.2%. Further, the growth in the assay with OVCAR-5 ovarian is 121%; in the assay with OVCAR-4 ovarian, 96%; with SK-OV-3 ovarian, 113%; in the assay on OVCAR-3 ovarian, 9.86% (active); in the assay with HS 578T breast, 90.7%; in the assay on NCI/ADR-RES ovarian, 102%.
